± gives the standard deviation of the averaged measurements. The full ranking holds about 33,000 sequences; the median of “E-score (rank enrichment, -0.5 to 0.5)” is about -0.0043, and the highest 2% start at about 0.24. What follows is part of a selection rich in the highest values, with near analogues and random picks from the rest.
System: 2Sp-muMax20 (muMax20 with two 2,6-bis(methyl)pyridine Cys staples)
Assay: PBM 8-mer E-score (E-score (rank enrichment, -0.5 to 0.5)); higher = stronger preferential binding
Experimental: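 Protein binding microarray (universal PBM chip covering all 10-mers in fixed probe flanks) with chemically synthesized human Max(13-93) bHLH-LZ analogs (not full-length Max) bearing noncanonical residues (hArg, Tha, Aib, Nle at 65) and aromatic Cys staples. Read-out per 8-mer (and its reverse complement): E-score (rank-based enrichment, -0.5 to 0.5) and Z-score of median probe intensity.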

| Sequence | PBM 8-mer E-score |
| --- | --- |
| AAGGGGCG | -0.00545 ± 0.089 |
| CCAGACCC | -0.142 ± 0.016 |
| CGTCCTAG | -0.188 ± 0.035 |
| CAGGATCC | 0.0142 ± 0.1 |
| CCCACTTA | 0.236 ± 0.023 |
| AGAACGCA | -0.0651 ± 0.016 |
| CCATATGG | 0.295 ± 0.008 |
| TGGTGTAA | 0.135 ± 0.039 |
| ATTTAATA | 0.243 ± 0.0082 |
| CACGTGTC | 0.377 ± 0.036 |
| TGCATTAA | 0.285 ± 0.014 |
| CTATTTTA | 0.224 ± 0.026 |
| CTCGTCTC | -0.0179 ± 0.03 |
| ATATAACC | 0.134 ± 0.069 |
| AGTCTAAA | -0.14 ± 0.013 |
| CGTGGGTC | 0.00478 ± 0.056 |
| AAGGTGAT | 0.157 ± 0.033 |
| ACTATCTC | -0.108 ± 0.18 |
| AAGCATGC | 0.309 ± 0.047 |
| CATGCGCA | 0.109 ± 0.18 |
| CTATAATA | 0.0904 ± 0.023 |
| CTCCCCCA | -0.103 ± 0.12 |

| Sequence | PBM 8-mer E-score |
| --- | --- |
| CTATTCTA | 0.227 ± 0.043 |
| ACTGAACT | 0.049 ± 0.03 |
| AAGTCGAC | 0.0839 ± 0.081 |
| CGGTGGGA | -0.0291 ± 0.0059 |
| AATGGGTC | -0.00791 ± 0.0086 |
| ATCACGTC | 0.0413 ± 0.035 |
| GGTTTTTA | 0.118 ± 0.05 |
| TAACGACA | 0.087 ± 0.0014 |
| GTCAATTA | 0.0735 ± 0.075 |
| AGAAGCGA | -0.0304 ± 0.05 |
| GCAACCGA | -0.233 ± 0.078 |
| TCCCTCCA | -0.114 ± 0.086 |
| ACGTTATA | 0.204 ± 0.072 |
| ACGTATAT | 0.145 ± 0.039 |
| ACACAAAA | 0.172 ± 0.045 |
| AGAGATCC | -0.0549 ± 0.05 |
| ATCTACTC | -0.0118 ± 0.032 |
| CTTATAAA | 0.184 ± 0.071 |
| ATCACCAC | 0.276 ± 0.0035 |
| AATCTATC | 0.061 ± 0.099 |
| CACATCCA | 0.103 ± 0.042 |
| ATGTTTTA | 0.0882 ± 0.015 |

| Sequence | PBM 8-mer E-score |
| --- | --- |
| CGTAACGA | 0.0392 ± 0.11 |
| CTTCTACA | -0.0255 ± 0.032 |
| GCGGCGTA | 0.0259 ± 0.057 |
| ATTACAGG | 0.312 ± 0.042 |
| AATCCCAC | 0.00653 ± 0.032 |
| AGGGGTTG | 0.258 ± 0.045 |
| CGGCTCAG | -0.245 ± 0.011 |
| TACTGCTA | 0.126 ± 0.038 |
| CATGATAA | 0.267 ± 0.065 |
| GTAACATA | 0.177 ± 0.016 |
| AAAAGCGC | 0.236 ± 0.064 |
| AAGACAGG | -0.106 ± 0.025 |
| CGGTCGTC | -0.18 ± 0.017 |
| ATAATCTA | 0.141 ± 0.07 |
| CTATCATA | 0.185 ± 0.013 |
| GACGACTA | 0.138 ± 0.051 |
| CTATTCAA | 0.266 ± 0.08 |
| CCCCAGGG | -0.293 ± 0.032 |
| CCGCGCGC | 0.13 ± 0.12 |
| ACTAAATC | -0.0199 ± 0.085 |
| AATTCCCA | 0.23782 ± 0.00023 |
| ACCATATA | 0.23 ± 0.082 |

| Sequence | PBM 8-mer E-score |
| --- | --- |
| CCTTTAAC | -0.0714 ± 0.012 |
| ACTACTAG | 0.261 ± 0.086 |
| ATGCATTG | 0.165 ± 0.0071 |
| AATGCAAC | 0.136 ± 0.035 |
| GACTCAGC | -0.176 ± 0.036 |
| GCATATTA | 0.153 ± 0.0097 |
| GGAATTTA | -0.0803 ± 0.093 |
| ACCCCGGC | -0.00709 ± 0.083 |
| CACAGGGC | -0.258 ± 0.027 |
| CGGTGTGC | -0.209 ± 0.041 |
| CACGTGAG | 0.255 ± 0.005 |
| ACCAGTAC | -0.126 ± 0.045 |
| ATTTTATA | 0.264 ± 0.03 |
| GCCATCAA | 0.193 ± 0.0031 |
| CTCCTGCC | 0.0184 ± 0.066 |
| AATTGATA | 0.252 ± 0.025 |
| ATATGGGG | 0.239 ± 0.024 |
| AGCGTATA | 0.0565 ± 0.04 |
| GTACAGTA | 0.137 ± 0.034 |
| CATAGCAA | 0.199 ± 0.072 |

— the supplement of paper PMC12636033
